# The supplement of paper PMC3334620
# Over roughly 33,000 sequences, “E-score (-0.5 to 0.5)” has its median near -0.016; the highest 2% begin near 0.3. Many of the other results were omitted from the sample, so the highest values are more common in it than they were.
# Biological target: T1, Yer184c (UniProt P39961)
# T1 sequence: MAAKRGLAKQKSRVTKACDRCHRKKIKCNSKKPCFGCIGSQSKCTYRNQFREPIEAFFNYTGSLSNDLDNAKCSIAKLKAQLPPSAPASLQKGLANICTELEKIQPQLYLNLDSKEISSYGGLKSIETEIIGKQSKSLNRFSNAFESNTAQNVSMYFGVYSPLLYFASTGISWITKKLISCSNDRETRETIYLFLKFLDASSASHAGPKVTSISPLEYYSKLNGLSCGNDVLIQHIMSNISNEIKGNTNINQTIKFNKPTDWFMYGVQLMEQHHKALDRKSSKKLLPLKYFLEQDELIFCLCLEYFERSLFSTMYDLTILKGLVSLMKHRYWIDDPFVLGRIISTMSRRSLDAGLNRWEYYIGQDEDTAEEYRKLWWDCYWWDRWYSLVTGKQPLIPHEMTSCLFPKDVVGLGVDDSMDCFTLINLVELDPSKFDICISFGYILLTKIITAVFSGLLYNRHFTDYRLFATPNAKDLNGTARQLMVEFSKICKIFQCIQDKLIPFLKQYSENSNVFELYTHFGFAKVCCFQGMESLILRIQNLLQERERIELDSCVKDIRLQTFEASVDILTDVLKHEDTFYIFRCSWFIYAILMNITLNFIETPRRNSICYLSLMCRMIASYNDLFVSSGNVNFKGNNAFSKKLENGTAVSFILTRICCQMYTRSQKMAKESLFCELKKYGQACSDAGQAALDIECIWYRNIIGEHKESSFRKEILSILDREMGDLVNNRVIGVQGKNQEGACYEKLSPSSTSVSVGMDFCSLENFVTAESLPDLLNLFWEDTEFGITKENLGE
# Assay: PBM E-score (8-mer binding enrichment) (E-score (-0.5 to 0.5)); higher = stronger / more preferred TF binding
# Conditions: protein concentration: 100 nM; construct: GST-full length
# Outline: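 Each ungapped eight-base word and its reverse complement, pooled, received an E-score from the Universal PBM Analysis Suite. Underlying scans, normalised with masliner, recorded fluorescent anti-GST bound to GST-tagged yeast transcription factors. These were applied at about 100-200 nM to universal all-10-mer Agilent arrays double-stranded by primer extension.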
row,Sequence,PBM E-score
1,CAGCCTTA,-0.0157
2,ACCCGGAT,0.185
3,CTGCCGGC,0.369
4,AGTGAGCA,-0.0113
5,AACGGTAC,0.187
6,TCTCCGAA,0.325
7,ATTCCGAA,0.388
8,AGCCGTAT,0.214
9,CACACCGG,0.0348
10,GATCCGGC,0.354
11,CCGCAAAC,0.144
12,GACCGGAC,0.245
13,AATGAGAT,0.127
14,ATATTTCC,0.177
15,AGGGATAG,-0.208
16,CCGGTAAA,0.321
17,GCGATCAC,-0.19
18,TTAGCTAA,0.0769
19,GCCGGCGA,0.311
20,CCTGTAGA,-0.094
21,CCGAATTA,0.231
22,ACTGTTGA,-0.0706
23,AAATTCCG,0.384
24,CACGGGGC,-0.0464
25,TCTATGCA,0.0433

row,Sequence,PBM E-score
1,ACGGCTTA,0.193
2,CGGCCGGA,0.402
3,TATCTAAA,0.0877
4,CGGTAGTA,0.0519
5,GGGCGGAA,0.0682
6,AATCTAAT,0.0331
7,AAGCCGAT,0.356
8,TCCGGAGA,0.397
9,CTCGGCTC,0.237
10,AAATTTGT,0.213
11,CCCGGCAG,0.131
12,CGGCTAGA,0.306
13,AACAAACT,0.277
14,AAGGCCGG,0.318
15,CCGGTCGA,0.141
16,AGAACGGC,0.176
17,AGCGGCCA,-0.161
18,TGTTTCAA,0.153
19,GACGGCAA,0.148
20,AGTCCGGA,0.429
21,CTGAATAA,0.134
22,TCGAGAAA,0.0245
23,CACCTTGA,-0.151
24,ATATATCA,0.115
25,GGGTCCGA,0.113

row,Sequence,PBM E-score
1,ATAAATTG,0.254
2,GCTACCGA,0.0575
3,ATCCGCAT,0.111
4,CTTGGTCC,0.0693
5,ATGCGGCG,0.0251
6,ACGCTAAA,0.0442
7,AACAACCT,-0.0961
8,ACCGGACC,0.29
9,ATCCGACG,0.155
10,GTCAACGA,-0.0301
11,ATTTCGCA,0.24
12,AGTATAAA,0.365
13,CGGTACCA,0.0778
14,CGTCCGTA,0.0308
15,CGCGGGAA,0.311
16,ACCCCGGC,0.0581
17,GTGCCGGA,0.305
18,GCGCCGCC,0.122
19,CCCCGGAC,0.0445
20,ATACGCTA,0.0126
21,AAGGAAAT,0.107
22,GCGAATGA,0.149
23,ACGACCGG,0.0371
24,GTATCGGA,0.208
25,TGTTTTAA,0.327

row,Sequence,PBM E-score
1,AGTTACCA,0.0704
2,GCGGCCGA,0.242
3,AATGCCTA,-0.0279
4,ACCCCACA,-0.308
5,CCGGAACG,0.329
6,GCTGCGAA,0.0893
7,CCGGCGCA,0.277
8,AGAAGCTC,0.0486
9,ACCGTTGG,-0.244
10,TAGTCTAA,-0.101
11,GTAAAGAC,0.0705
12,ACCCGCGT,-0.0424
13,TATTAAAA,0.318
14,AACCGGTT,0.359
15,AGTCCGGC,0.289
16,GATTCGGA,0.329
17,GTCGGAGA,0.158
18,GCTATAAC,-0.00042
19,TCAACACA,0.179
20,ATCGGCGA,0.128
21,CCCTCCGG,0.1
22,CTAATATA,0.118
23,AGCTCGGA,0.159
24,GAGCCCGC,-0.212
25,CGGACCAA,0.343

row,Sequence,PBM E-score
1,TCATCCGA,0.34
2,GGGTAAAA,0.143
3,ACGGCTGC,0.0869
4,GCGGCGTA,-0.0609
5,ATTCCGTA,0.322
6,AATAAATA,0.414
7,CCAGCTTC,-0.0253
8,GGCATGAC,-0.199
9,ATAGCCGA,0.299
10,CGCGGAAC,0.382
11,ATCCCATG,-0.297
12,ATGAGTAA,0.0956
13,GATCCGAA,0.375
14,ATAAAAAA,0.289
15,ATGATCAC,-0.0394
16,ACCTCCGG,0.357
17,GATGAGCA,0.0238
18,CTCCGGGC,0.0789
19,AAGTTCCT,0.0951
20,TACGGATA,0.195
21,CGCCATGA,-0.155
22,GAACTCAA,0.0685
23,GGAGGGCC,-0.308
24,AGTAGGTC,-0.225
25,CCCCAGGG,-0.297

row,Sequence,PBM E-score
1,GGCCGGAC,0.294
2,ACGAAAAG,0.187
3,ATGGAAAA,0.158
4,ACCGGCGA,0.284
5,CTTCGGGC,-0.0555
6,CAGCAAAA,-0.0176
7,ACATCCGA,0.346
8,ATTCCGTC,0.149
9,GTCGCCTA,-0.157
10,CTCCGTAA,0.0982
11,TAAAATTA,0.341
12,CAGGATAA,-0.0581
13,CGGAAAAA,0.394
14,TGCAAGCA,-0.0504
15,AAAAATTA,0.253
16,CTTAGTGC,0.081
17,GCGGCTAA,0.186
18,TGGGATAA,-0.0513
19,CCACAAGC,-0.273
20,AAACGGAC,-0.00077
21,AGTAGCCG,0.198
22,GAGGGAGC,-0.277
23,AACGCCTG,-0.104
24,AACATCCC,0.141
25,ATTTATCG,0.103

row,Sequence,PBM E-score
1,TAATCATA,0.157
2,CGCGGGGA,0.125
3,CGGTGCGA,0.00174
4,CCGGCAAA,0.374
5,ATGACGGA,0.198
6,AAGGCTGC,-0.0369
7,AGCTTTCG,0.105
8,AAGCGCCA,-0.208
9,GGCCGGAA,0.338
10,GGCCCGGA,0.301
11,AAAGATAT,0.0801
12,AGATTAGG,-0.068
13,CGGAACAG,0.338
14,CGCCGGGA,0.312
15,GCGGCTTA,0.025
16,CGATCACG,0.165
17,AAGTGGGA,0.034
18,ATATTAAA,0.368
19,AACCGGAA,0.34
20,AACACCGC,-0.13
21,AAGCGCTA,0.0496
22,CACGGAAG,0.149
23,ACCGGAGC,0.247
24,CTTCCAAA,0.0435
25,CAAGGGTA,-0.254

row,Sequence,PBM E-score
1,AGTGAGAA,0.118
2,GGCCTGGA,-0.213
3,CGGGCTTA,0.157
4,AACGCCGT,0.119
5,ACGGAAAA,0.309
6,ACAATCGC,0.0673
7,AGTGCCTG,-0.132
8,CCGCGCGA,0.183
9,ATCCGGCC,0.358
10,AAATATGC,0.0299
11,TCCGAAAA,0.264
12,ACGGTAAG,-0.00751
13,CAGAGCAA,0.108
14,GGACCTGA,-0.0219
15,CTGAGTGA,0.24
16,ATAATATG,0.132
17,ATCGGCAA,0.246
18,CACCGAAC,0.143
19,CATCTCGG,0.272
20,AATACCGT,0.188
21,ATCCTATG,-0.0991
22,ACGGGAAA,0.159
23,CGGAACTA,0.414
24,ATTGCGGC,0.0068
25,ATGTGCCG,0.18

row,Sequence,PBM E-score
1,CCCCAGGA,-0.372
2,CCTCGGTA,-0.0209
3,GAGCCGAA,0.372
4,GATTGGCC,-0.0975
5,ACACTCGC,0.0547
6,CCAAGCGG,-0.15
7,GGTCCGCA,0.151
8,AAATATGA,0.0794
9,ACCCGGGC,0.233
10,CCGTGCCG,0.312
11,CGGAGACC,0.0297
12,GTCGGCGA,0.134
13,CTCGCGAC,-0.064
14,AGGCTTCA,-0.108
15,CCGCGGAC,0.295
16,CTCCGGAC,0.328
17,GCCTTACA,-0.205
18,ACGGCCGT,0.176
19,CAGATCCG,0.317
20,AGCCGGCT,0.36
21,AAACGGAT,0.313
22,AGCGCCCG,0.113
23,AAGATAGT,0.108
24,AGCCGGCA,0.404
25,CAAATAGC,0.0894

row,Sequence,PBM E-score
1,TCCGAGGA,0.196
2,AAAAATGT,0.0248
3,CCCCTGAC,-0.0911
4,AGTTCCAG,-0.101
5,CTCTCCGA,0.149
6,ATTGGTAG,-0.0488
7,CGAACCGA,0.328
8,AGGATGAA,-0.0513
9,AGAGAGTG,-0.158
10,GAATATAA,0.085
11,CGCCGAAA,0.293
12,TCGTACCA,0.099
13,ACGGAACC,0.329
14,CCGCCAAA,0.14
15,CTATATAC,0.247
16,CGCATGAA,0.0183
17,ATAGCCGG,0.388
18,CACTGTCC,0.0762
19,CCAGATGC,-0.103
20,CATAGCAG,-0.293
21,GTTCCGGA,0.438
22,TCTAACCA,0.0158
23,ATGGACAT,0.0596
24,AACCTATT,-0.139
25,AGCCGCGA,0.133

row,Sequence,PBM E-score
1,ATCGGCAG,0.247
2,GAAGGGGA,-0.201
3,GTACCGGA,0.285
4,CGGCGGTA,0.348
5,CAAAGGGA,-0.166
6,ACAGCCGA,0.0776
7,AACGGAAG,0.179
8,AGTATCCG,0.332
9,ATAATTAG,0.203
10,GGCCGAAC,0.305
11,CTTTACCC,0.00954
12,AGACCCAA,-0.134
13,CAGATCGA,-0.0498
14,CTTATAAA,0.174
15,TACAGTCA,-0.0508
16,CCGAATAA,0.346
17,CTCGGACA,0.306
18,AGCCGGTG,0.225
19,CCTCGGCG,0.355
20,ATTTGGCA,0.0517
21,CGTCTACC,0.0232
22,ATCCCCGG,0.185
23,GCGGACCA,0.243
24,CCGGTACG,-0.00725
25,ATTGTCCC,-0.0916

row,Sequence,PBM E-score
1,ACCCTAGC,-0.109
2,AACTCCGG,0.424
3,ATACTCGA,-0.0376
4,ACCCCGGA,0.142
5,AGGCGGAA,0.195
6,AATATATA,0.267
7,CAATCCGA,0.184
8,ACCGTGAG,-0.158
9,AAAACTTA,0.245
10,GGCGCCTA,-0.0826
11,CCGTGCGA,0.166
12,ACCGCGGG,0.291
13,ACGGATTA,0.183
14,CCGGCGCG,0.305
15,AACTTACG,0.0113
16,AGGAACCG,0.179
